This is an account of results in PubChem BioAssay.

Test [1] in a line: glutamate transport activators, MN-1 cells, MN-1 cell line (AID 1612).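 Also: tested at 1 µM final; 0% = mean of DMSO vehicle wells on each plate; positive means more glutamate uptake than control and negative means less.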 As to conditions: MN-1 motor neuron cells, stronger effect = higher value.
Test [2] can be described thus: 75Q-TubH aggregate inhibition, S. cerevisiae, yeast (AID 1616). As to conditions: S. cerevisiae 75Q-TubH polyglutamine aggregation suppression; stronger effect = higher value.
Test [3] in a line: P. berghei load reduction in hepatocytes – cell-based, HepG2, luciferase luminescence, HepG2 viability, primary screen (AID 624349).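 Also: 100% = mean of DMSO negative control wells on the same plate.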 Particulars: P. berghei liver stage in HepG2, luciferase luminescence, concentration not given here; parasite load remaining: stronger effect = lower value; viability: measured here: HepG2 viability without parasites.
Test [4] in a line: Wnt pathway potentiators raising nuclear beta-catenin – imaging, WNT3A-conditioned medium, mouse C2C12, NPC library, primary screen (AID 1117326; in the data active = nuclear beta-catenin stimulation mostly above about 4.2%, no sharp cut-off; inactive = mostly below about 10%). Particulars: stronger effect = higher value.
Test [5] can be described thus: antimalarial activity against Dd2 strain (AID 2302;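 active = growth inhibition above 50% at the single 2 µM test dose, taken to imply half-maximal potency below 2 µM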;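 also: 0% = DMSO untreated growth and 100% = chloroquine plus artemisinin killed control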). Particulars: P. falciparum Dd2 in RBCs, LDH growth readout, 72 h; at 2 µM; stronger effect = higher value.
Test [6] can be described thus: human hepatoma cell viability loss – ATP luminescence, cytotoxicity control for P. falciparum antimalarial project, primary screen (AID 2303;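 active = inhibition above 50%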;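 also: 0% = DMSO wells and 100% = digitonin-killed cells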). As to conditions: HepG2 viability, 24-48 h, at 10 µM, stronger effect = higher value.
Test [7] deals with L-lactate dehydrogenase (Plasmodium falciparum (isolate CDC / Honduras)) (UniProt Q27743). The experiment in a line: PfLDH activity inhibition – cell lysate, 3D7 strain, counter-screen for P. falciparum growth inhibition project (AID 2304; call rule not given here;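 also: 0% = vehicle and 100% = reference inhibitor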). As to conditions: P. falciparum 3D7 crude extract, LDH APAD/NBT absorbance; at 2 µM; stronger effect = higher value. (A counterscreen serves to expose hits that act by an unwanted route or on another target.)

The nature of test [8]: inhibition of 3D7 malaria parasite growth – strain 3D7 (AID 2306; call rule not given here;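 also: 0% = DMSO wells and 100% = chloroquine plus artemisinin control wells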). As to conditions: P. falciparum 3D7 erythrocytic growth, LDH absorbance, 72 h; at 2 µM; stronger effect = higher value.
A short description of test [9]: liver-stage malaria parasite load reduction – cell-based, known kinase inhibitor set, luminescence, hepatoma host viability (AID 624392; call rule not given here;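 also: infected cells incubated roughly two days before readout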). Particulars: Plasmodium liver stage in hepatoma cells, luciferase luminescence, concentration not given here; liver cell % of control: measured here: host liver cell viability; parasite % of control: stronger effect = lower value.
The nature of test [10]: compounds altering viability of human ES cells (AID 493140; call rule not given here;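 also: cells exposed to compounds for four days before counting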). Particulars: human embryonic stem cell survival screen; stronger effect = higher value.
Test [11] can be described thus: compounds altering circadian rhythm period length – cell-based, LOPAC library, luminescence reporter (AID 2774; call rule not given here;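 also: values are relative to mean of DMSO wells on each plate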). As to conditions: circadian reporter cells, at 7 µM, actives lie on both sides.
For test [12], the system named is Hepatitis C virus NS3 helicase. Briefly: blockers of NS3h binding to ssDNA – biochemical, fluorescence polarization, LOPAC1280 library, primary screen (AID 687035; in the data active = inhibition above about 37%). Particulars: Purified HCV NS3 helicase, Cy5-dT15 ssDNA binding fluorescence polarization; stronger effect = higher value; concentration not given here.
Test [13] is described as follows: compounds altering Cy5-DNA-NS3h complex signal – biochemical, LOPAC1280, artefact control for HCV NS3 helicase inhibitor project (AID 687037; call rule not given here). As to conditions: Cy5-DNA-NS3h complex fluorescence interference counterscreen.

“And” between values parts separate entries of the source, which are not always exact repeats. Equal entries are not always repeated. The source made the active and inactive calls. Rule as the data show it, unless noted: active = parasite load remaining mostly below about 12% (no sharp cut-off); inactive = mostly above about 10%.

Sequence of L-lactate dehydrogenase (Plasmodium falciparum (isolate CDC / Honduras)) (Q27743 whole entry, looked up): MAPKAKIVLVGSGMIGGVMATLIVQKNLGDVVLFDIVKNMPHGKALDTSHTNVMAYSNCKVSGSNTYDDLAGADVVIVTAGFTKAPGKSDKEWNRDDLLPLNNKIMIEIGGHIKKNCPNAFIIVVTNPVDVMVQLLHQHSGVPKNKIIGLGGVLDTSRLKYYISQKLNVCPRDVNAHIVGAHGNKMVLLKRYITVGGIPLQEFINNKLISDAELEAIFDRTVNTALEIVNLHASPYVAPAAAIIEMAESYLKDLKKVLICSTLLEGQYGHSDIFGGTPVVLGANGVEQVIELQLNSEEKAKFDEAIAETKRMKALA

As a reminder, the viability is a per cent measure of how many cells are alive, often set against a control. In the case of `Cc1cc(O)cc(C)c1Cl`, the glutamate uptake change in test [1] was -5.88%. For the same molecule, in test [2], the aggregation suppression score was found to be 0.248. Besides, the parasite load remaining in [3] is 69.1% (inactive) and 37.2% (inactive). In test [3], the viability is 76.7% and 78.6%. For the same molecule, the nuclear beta-catenin stimulation in test [4] (at 10 µM) is -0.1% (inactive); in test [4] (stimulation, at 2 µM), 2%.

By inhibition is commonly meant the relative decrease from the control value, in per cent. For the molecule `COc1cc2c(Nc3ccc(Br)cc3F)ncnc2cc1OCC1CCN(C)CC1`, the growth inhibition in test [5] is 16% (inactive); in test [8], 97% (active). Moreover, the inhibition in [6] was 10% (inactive); in test [7], 5% (inactive). In addition, the liver cell % of control in test [9] was 42.4% and 45.4% and 52%. Also, the parasite % of control in test [9] is 0.285% (inactive) and 8.38% (inactive) and 117% (inactive). For the same molecule, the nuclear beta-catenin stimulation in [4] (at 10 µM) is -0.3% (inactive); in [4] (stimulation, at 2 µM) it was -0.9%.

For `Cc1nc(N)nc(N)c1-c1ccc(Cl)c(Cl)c1`, the growth inhibition in [5] was -1% (inactive); in test [8], 95% (active). The inhibition in [6] is 66% (active); in test [7], 3% (inactive). For the same molecule, the nuclear beta-catenin stimulation in test [4] (at 10 µM) is 42.9% (active); in [4] (stimulation, at 2 µM), 55.1%.

For the molecule `CCCCC(CC)CN1CN(CC(CC)CCCC)CC(C)(N)C1` (configuration not stated), the glutamate uptake change in [1] was found to be 2.82%. Further, the aggregation suppression score in [2] stood at 0.306. Also, the survival in test [10] is 6.83 (inactive). Besides, the parasite load remaining in test [3] is 136% (inactive) and 95.8% (inactive) and 66.4% (inactive). In addition, the viability in test [3] was 98.8% and 69.2% and 87.2%. Moreover, the nuclear beta-catenin stimulation in test [4] (at 10 µM) was -4.8% (inactive); in [4] (stimulation, at 2 µM), 3.6%.

`CCN(CC)CCOc1ccc(/C(=C(\Cl)c2ccccc2)c2ccccc2)cc1`: the glutamate uptake change in test [1] was -0.41%. In test [2], the aggregation suppression score came out at 0.524. In [3], the parasite load remaining was 16% (inactive) and 5.06% (inactive); the viability was 73.6% and 90.4%. In addition, the nuclear beta-catenin stimulation in test [4] (at 10 µM) is 40.9% (active). Further, the nuclear beta-catenin stimulation in test [4] (stimulation, at 2 µM) amounted to 12.4%.

Take `Nc1ccc(N=Nc2ccccc2)c(N)n1`: the glutamate uptake change in test [1] is -9.75%. Besides, in test [2], the aggregation suppression score amounted to 1.49. Moreover, in test [10], the survival was 4 (inactive). In addition, in [3], the parasite load remaining is 122% (inactive) and 140% (inactive) and 51.9% (inactive); the viability is 90.8% and 67.3% and 81.9%. In addition, the nuclear beta-catenin stimulation in test [4] (at 10 µM) is 5.9% (inactive). For the same molecule, in [4] (stimulation, at 2 µM), the nuclear beta-catenin stimulation turned out to be 3.5%.

For the molecule `CCCCCN(CCCCC)C(=O)C(CCC(=O)O)NC(=O)c1ccc(Cl)c(Cl)c1` (configuration not stated), the period change in test [11] was 0.13 h (inactive). In test [10], the survival was 1.92 (inactive). For the same molecule, in test [3], the parasite load remaining was 72.3% (inactive) and 35.5% (inactive); the viability was 92.1% and 74.5%. The inhibition in test [12] is -5% (inactive). Further, in test [13], the fluorescence ratio (interference) is 0.9 (inactive). In addition, in test [4] (at 10 µM), the nuclear beta-catenin stimulation is -0.8% (inactive). The nuclear beta-catenin stimulation in test [4] (stimulation, at 2 µM) is -0.1%.

With `CCN(CC)Cc1cc(Nc2ccnc3cc(Cl)ccc23)ccc1O`, the growth inhibition was 99% (active) in test [5] and 102% (active) in test [8]. For the same molecule, the figures for the inhibition in test [6] and in test [7] were -2% (inactive) and 3% (inactive), respectively. The survival in test [10] was 6.17 (inactive). The parasite load remaining in [3] is 2.94% (inactive) and 43.6% (inactive). In addition, the viability in [3] is 35.5% and 83.9%. Besides, the nuclear beta-catenin stimulation was 0.5% (inactive) in test [4] (at 10 µM) and -1.5% in test [4] (stimulation, at 2 µM).

Regarding `Oc1c(I)cc(I)c2cccnc12`, the glutamate uptake change in test [1] amounted to 78.2%. Also, the aggregation suppression score in test [2] is 0.108. Further, in test [3], the parasite load remaining was 92.2% (inactive) and 20.2% (inactive); the viability is 77.1% and 92.8%. In addition, the nuclear beta-catenin stimulation in test [4] (at 10 µM) was 0.7% (inactive). Moreover, in [4] (stimulation, at 2 µM), the nuclear beta-catenin stimulation amounted to 1%.

Consider `C[n+]1cc2c3c(ccc2c2ccc4cc5c(cc4c21)OCO5)OCO3`, for which the period change in test [11] is -0.18 h (inactive). Moreover, the survival in test [10] is 1.33 (inactive). Besides, in [3], the parasite load remaining is -0.155% (inactive) and -0.085% (inactive); the viability was 0.535% and 0%. In [12], the inhibition is -2% (inactive). Further, in [13], the fluorescence ratio (interference) was 1 (inactive). In test [4] (at 10 µM), the nuclear beta-catenin stimulation is 32.4% (inactive). For the same molecule, in test [4] (stimulation, at 2 µM), the nuclear beta-catenin stimulation was found to be 1.3%.

For the molecule `CC(=O)OC/C=C(C)/C=C/C=C(C)/C=C/C1=C(C)CCCC1(C)C`, the glutamate uptake change in test [1] was -12.9%. The same molecule displayed an aggregation suppression score in test [2] of 0.917. The parasite load remaining in test [3] is 135% (inactive) and 40.4% (inactive). For the same molecule, the viability in [3] is 96.6% and 98.5%. Besides, the nuclear beta-catenin stimulation in test [4] (at 10 µM) is 3.8% (inactive); in test [4] (stimulation, at 2 µM) it was 3.9%.
